The supplement of paper PMC6607015
Structures can show the parent of a compound that is named as a salt.

Experiments:
Conditions in all cases: compound concentration in added solution (µM; 5 µl added to 20 µl cells): 10; 18 h
[1] = test system: A431; experiment: LBPA endosome anti-LBPA integrated intensity (sum per cell), Z-score; higher = more LBPA staining
Method in brief: (§1)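 HeLa MZ or A431 cells (3,500/well in 20 µl) were seeded onto 5 µl of 10 µM compound solution in duplicate 384-well imaging plates, incubated 18 h, then fixed in 4% PFA. Cells were stained with 6C4 anti-LBPA antibody, filipin, propidium iodide and CellTracker green, and four 20× images were taken per well. MetaXpress segmentation gave per-cell integrated LBPA or filipin intensity, either whole-cell or within LBPA endosomes. Values are Z-scores normalised in AcuityXpress.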

[2] = test system: HeLa MZ; experiment: as above
Method in brief: as §1

[3] = test system: A431; experiment: whole-cell filipin (free cholesterol) integrated intensity, Z-score; higher = more cholesterol staining
Method in brief: as §1

[4] = test system: HeLa MZ; experiment: as above
Method in brief: as §1

[5] = test system: A431; experiment: filipin (cholesterol) integrated intensity within LBPA endosomes, Z-score; higher = more cholesterol in LBPA endosomes
Method in brief: as §1

[6] = test system: HeLa MZ; experiment: as above
Method in brief: as §1

| Structure (SMILES) | LBPA endosome anti-LBPA integrated intensity (z-score) [1] | LBPA endosome anti-LBPA integrated intensity (z-score) [2] | whole-cell filipin (z-score) [3] | whole-cell filipin (z-score) [4] | filipin (z-score) [5] | filipin (z-score) [6] |
| --- | --- | --- | --- | --- | --- | --- |
| CN1C(=O)OC(C)(C)C1=O [Trimethadione] | -0.446 | -0.0741 | -0.388 | -0.0387 | -0.476 | -0.496 |
| CC(C(=O)O)c1ccc(C(=O)c2cccs2)cc1 (centres undefined) [Suprofen] | -0.328 | 0.404 | 0.0494 | 0.84 | -0.289 | -0.21 |
| Clc1ccc(COC(Cn2ccnc2)c2ccc(Cl)cc2Cl)cc1 (centres undefined) [Econazole nitrate] | 0.0817 | 1.63 | 0.484 | 0.898 | -0.0604 | 0.606 |
| CC(NCCc1ccc(O)cc1)C(O)c1ccc(O)cc1 (centres undefined) [Ritodrine hydrochloride] | -0.357 | 0.237 | -0.158 | -0.199 | -0.481 | -0.491 |
| NC(=O)N/N=C/c1ccc([N+](=O)[O-])o1 [Nitrofural] | -0.562 | -0.605 | -0.633 | -0.478 | -0.506 | -0.689 |
| CCOC(=O)[C@H](CCc1ccccc1)N[C@@H](C)C(=O)N1Cc2ccccc2C[C@H]1C(=O)O [Quinapril HCl] | -0.508 | -0.151 | -0.267 | -0.543 | -0.453 | -0.577 |
| Cc1ccc(S(=O)(=O)NC(=O)NN2CC3CCCC3C2)cc1 (centres undefined) [Gliclazide] | -0.621 | -1.17 | -0.806 | -0.679 | -0.555 | -0.64 |
| Nc1nc2c(ncn2COCCO)c(=O)[nH]1 [Acyclovir] | -0.598 | -1.1 | -1.13 | -0.395 | -0.557 | -0.66 |
| COCCOC(=O)C1=C(C)NC(C)=C(C(=O)OC/C=C/c2ccccc2)C1c1cccc([N+](=O)[O-])c1 (centres undefined) [Cilnidipine] | 0.601 | 0.589 | 1.38 | -0.377 | 0.591 | 0.579 |
| COc1ncnc(NS(=O)(=O)c2ccc(N)cc2)c1OC [Sulfadoxine] | -0.426 | -0.662 | 0.0314 | -0.436 | -0.379 | -0.505 |
| Clc1ccccc1C(c1ccccc1)(c1ccccc1)n1ccnc1 [Clotrimazole] | -0.44 | 0.655 | -0.0982 | 0.216 | -0.276 | -0.063 |
| CCC1(c2ccccc2)C(=O)NCNC1=O [Primidone] | -0.559 | -0.0866 | -0.586 | -0.472 | -0.509 | -0.574 |
| Cc1ccsc1/C=C/C1=NCCCN1C [Morantel tartrate] | -0.53 | -0.0789 | -1.09 | -0.906 | -0.593 | -0.756 |
| CC(C(O)c1ccc(O)cc1)N1CCC(Cc2ccccc2)CC1 (centres undefined) [Ifenprodil tartrate] | 0.387 | -0.296 | 0.502 | 0.445 | 0.406 | 0.378 |
| CCN(CC)CCCC(C)Nc1ccnc2cc(Cl)ccc12 (centres undefined) [Chloroquine diphosphate] | 3.38 | 2.38 | 0.0406 | 0.105 | 0.896 | 1.26 |
| Cn1ccnc1S [Methimazole] | -0.549 | -0.811 | -0.397 | -0.237 | -0.496 | -0.58 |
| CCC(C)(CN(C)C)OC(=O)c1ccccc1 (centres undefined) [Amyleine hydrochloride] | -0.517 | 0.00392 | -0.884 | -0.337 | -0.528 | -0.471 |
| C[C@@H](O)[C@H]1C(=O)N2C(C(=O)O)=C(SCCNC=N)C[C@H]12 [Imipenem] | -0.41 | 0.231 | -0.414 | 0.00347 | -0.461 | -0.385 |
| CN(C)C/C=C(/c1ccc(Br)cc1)c1cccnc1 [Zimelidine dihydrochloride monohydrate] | -0.281 | 0.0916 | -0.265 | -0.387 | 0.179 | 0.387 |
| CN1CCN(C2=Nc3cc(Cl)ccc3Nc3ccccc32)CC1 [Clozapine] | 1.19 | 2.46 | 0.629 | -0.114 | 0.781 | 1.4 |
| CC1CNc2c(cccc2S(=O)(=O)N[C@@H](CCCNC(=N)N)C(=O)N2CC[C@@H](C)C[C@@H]2C(=O)O)C1 (some centres undefined) [Argatroban] | -0.429 | -0.462 | -0.724 | 0.346 | -0.455 | -0.335 |
| O=C(O)c1cc(-c2ccc(F)cc2F)ccc1O [Diflunisal] | -0.321 | -0.139 | -0.11 | -0.25 | -0.434 | -0.569 |
| O=C(OCCOCCO)c1ccccc1Nc1cccc(C(F)(F)F)c1 [Etofenamate] | -0.474 | -0.295 | -0.883 | -1.24 | -0.564 | -0.692 |
| COc1cc(C(=O)NCc2ccc(OCCN(C)C)cc2)cc(OC)c1OC [Trimethobenzamide hydrochloride] | -0.218 | -0.274 | -0.94 | -0.877 | -0.32 | -0.334 |
| c1ccc(CN(CC2=NCCN2)c2ccccc2)cc1 [Antazoline hydrochloride] | -0.107 | 0.686 | -0.0849 | 0.249 | -0.0343 | 0.301 |

| Structure (SMILES) | LBPA endosome anti-LBPA integrated intensity (z-score) [1] | LBPA endosome anti-LBPA integrated intensity (z-score) [2] | whole-cell filipin (z-score) [3] | whole-cell filipin (z-score) [4] | filipin (z-score) [5] | filipin (z-score) [6] |
| --- | --- | --- | --- | --- | --- | --- |
| Clc1ccc(CSC(Cn2ccnc2)c2ccc(Cl)cc2Cl)cc1 (centres undefined) [Sulconazole nitrate] | 0.249 | 1.59 | 1.22 | 1.32 | 0.361 | 0.461 |
| c1ccc2c(CC3=NCCN3)cccc2c1 [Naphazoline hydrochloride] | -0.505 | 0.993 | -0.75 | 0.085 | -0.523 | 0.0798 |
| CC(C(=O)O)c1cccc(C(=O)c2ccccc2)c1 (centres undefined) [Ketoprofen] | -0.482 | -0.219 | -0.803 | -0.835 | -0.552 | -0.545 |
| CC(Oc1ccccc1)C(=O)N[C@@H]1C(=O)N2[C@@H]1SC(C)(C)[C@@H]2C(=O)O (some centres undefined) [Phenethicillin potassium salt] | -0.589 | -1.24 | -0.612 | -0.336 | -0.493 | -0.525 |
| Cc1cc(-n2c(=O)[nH]c(=O)n(C)c2=O)ccc1Oc1ccc(SC(F)(F)F)cc1 [Toltrazuril] | -0.328 | 0.612 | -0.109 | 0.0439 | -0.337 | -0.457 |
| CC(C[N+](C)(C)C)OC(N)=O (centres undefined) [Bethanechol chloride] | -0.55 | -0.64 | -0.316 | -0.111 | -0.415 | -0.495 |
| CN1CCC(=C2c3ccccc3Sc3ccccc32)CC1 [Pimethixene maleate] | 2.35 | 1.97 | 0.776 | -0.782 | 1.82 | 0.962 |
| CCN(CC)C(=O)N1CCN(C)CC1 [Diethylcarbamazine citrate] | -0.522 | -0.824 | -0.731 | -0.758 | -0.529 | -0.553 |
| COc1ccc(C(=O)c2ccccc2)c(O)c1 [Oxybenzone] | -0.5 | -0.722 | -0.24 | 0.387 | -0.525 | -0.452 |
| CCn1cc(C(=O)O)c(=O)c2cc(F)c(N3CCNCC3)cc21 [Norfloxacin] | -0.548 | -0.705 | -0.938 | -1.18 | -0.584 | -0.612 |
| OCCN1CCN(CCCN2c3ccccc3C=Cc3ccccc32)CC1 [Opipramol dihydrochloride] | 0.228 | 1.81 | 0.629 | -0.0646 | 0.712 | 1.15 |
| O=C(O)/C=C/c1ccc(Cn2ccnc2)cc1 [Ozagrel hydrochloride] | -0.373 | 0.0325 | 0.164 | 0.704 | -0.284 | -0.0855 |
| CC=CC(=O)N(CC)c1ccccc1C [Crotamiton] | -0.66 | -1.3 | -0.358 | -0.316 | -0.501 | -0.424 |
| COc1ccccc1N1CCN(CCCCNC(=O)c2ccc3ccccc3c2)CC1 | 2.82 | 1.25 | 2.45 | 2.22 | 2.37 | 3.33 |
| CCN(CC)CCNC(=O)c1cc(S(C)(=O)=O)ccc1OC [Tiapride hydrochloride] | -0.48 | 0.333 | -0.576 | -0.522 | -0.565 | -0.513 |
| CC1(C)S[C@@H]2[C@H](NC(=O)[C@H](NC(=O)N3CCNC3=O)c3ccccc3)C(=O)N2[C@H]1C(=O)O [Azlocillin sodium salt] | -0.496 | -0.655 | -0.388 | -0.517 | -0.464 | -0.493 |
| CC(C)(C)NC(=O)[C@@H]1C[C@@H]2CCCC[C@@H]2CN1C[C@@H](O)[C@H](Cc1ccccc1)NC(=O)[C@H](CC(N)=O)NC(=O)c1ccc2ccccc2n1 [Saquinavir mesylate] | 0.938 | 0.684 | 1.12 | 0.276 | 0.903 | 0.906 |
| CCOC(=O)C1=C(COCCN)NC(C)=C(C(=O)OC)C1c1ccccc1Cl (centres undefined) [Amlodipine] | 1.97 | 0.223 | 0.774 | 0.736 | 2.32 | 1.8 |
| CC(=O)OCC(=O)[C@@]1(O)CC[C@H]2[C@@H]3CCC4=CC(=O)CC[C@]4(C)[C@H]3[C@@H](O)C[C@@]21C [Cortisol acetate] | -0.325 | -0.845 | -0.384 | -0.119 | -0.306 | -0.404 |
| O=C(CCNNC(=O)c1ccncc1)NCc1ccccc1 [Nialamide] | -0.371 | 0.29 | -0.078 | -0.132 | -0.403 | -0.566 |
| CCCCOC(=O)c1ccc(N)cc1 [Butamben] | -0.33 | 0.449 | -0.437 | -0.221 | -0.356 | -0.552 |
| CCc1ccc(CCOc2ccc(CC3SC(=O)NC3=O)cc2)nc1 (centres undefined) [Pioglitazone] | -0.492 | -0.449 | -0.697 | -0.748 | -0.5 | -0.629 |
| NS(=O)(=O)c1cc2c(cc1C(F)(F)F)NCNS2(=O)=O [Hydroflumethiazide] | -0.486 | -0.967 | -0.738 | -0.664 | -0.455 | -0.522 |
| O=C1NCC2(CCN(CCc3ccccc3)CC2)O1 [Fenspiride hydrochloride] | -0.609 | -0.156 | -1.07 | -0.91 | -0.575 | -0.493 |
